The text below walks through data of PubChem BioAssay (EPA / NIEHS).

Where “and” joins values, the source holds several entries; their conditions need not be identical. Identical values can stand only once. Results filed as inconclusive are left out. The source holds several records for some structures; these can differ, active in one and inactive in another. Calls of active or inactive are those of the source. How the source made its calls, unless noted: active means hit-call score of the fitted dose curve at least 0.9, where 1 is the maximum; inactive means score below 0.9.

Read-out in assay [1]: Monokine induced gamma interferon (MIG), CXCL9 (gene 4283)
Nature of the assay: BSK_3C_MIG: BioMAP Diversity Plus: 3C Assay for Monokine induced gamma interferon (MIG) Biomarker Activity (AID 2283021).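 On AC50: MIG protein level measured by immunoassay in the treated endothelial cultures.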 The note with it: primary human endothelial cells (HUVEC); actives raise or lower the signal. In a few lines: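 Primary human umbilical vein endothelial cells in the 3C system were exposed to chemical for 24 h, after which MIG was quantified by ELISA. Activity was fitted bidirectionally against DMSO as negative control and baseline.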

The nature of assay [2]: BSK_3C_SRB: Viability Assessment in the BioMAP Diversity Plus: 3C Assay (AID 2283023).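 Further: fitted both ways against DMSO so a hit may be signal rise or drop.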 The note with it: primary human endothelial cells (HUVEC). The method, boiled down: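 Primary human umbilical vein endothelial cells in the 3C system were read 24 h after compound dosing. Total protein was stained with 0.1% sulforhodamine B after 10% TCA fixation and read at 560 nm, with bidirectional fitting against DMSO as baseline.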

Read-out in assay [3]: Matrix Metallopeptidase 1 (MMP1), MMP1 (gene 4312)
In words: BSK_BE3C_MMP1: BioMAP Diversity Plus: BE3C Assay for Matrix Metallopeptidase 1 (MMP1) Biomarker Activity (AID 2283024). As to conditions: primary human bronchial epithelial cells; actives raise or lower the signal. In a few lines:
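Primary human bronchial epithelial cells were dosed with test chemicals, and MMP1 levels were measured by ELISA 24 h later. Data were fitted bidirectionally against DMSO as the negative control and activity baseline.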

Assay [4] can be described thus: BSK_3C_Vis: BioMAP Diversity Plus: 3C Assay for Morphology Visualization (AID 2283025).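 Further: fitted both ways so gain or loss versus DMSO counts.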 As to conditions: primary human endothelial cells (HUVEC). In a few lines: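 Human umbilical vein endothelial cells in the 3C system were imaged by light microscopy 24 h after chemical dosing to record cell morphology. Activity was fitted bidirectionally against DMSO as negative control and baseline; the endpoint serves as a background control.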

Read-out in assay [5]: Pselectin, SELP (gene 6403)
Nature of the assay: BSK_4H_Pselectin: BioMAP Diversity Plus: 4H Assay for Pselectin Biomarker Activity (AID 2283026). The note with it: primary human endothelial cells (HUVEC); actives raise or lower the signal. In a few lines:
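Primary human umbilical vein endothelial cells were exposed to test chemical for 24 h, then cell-surface P-selectin was quantified by ELISA. Activity was fitted bidirectionally against DMSO as negative control and baseline.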

Assay [6] in a line: BSK_4H_SRB: Viability Assessment in the BioMAP Diversity Plus: 4H Assay (AID 2283027).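 Further: cells exposed to compound for 24 h before staining.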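 On AC50: curves fitted both ways versus DMSO so AC50 may be loss or gain.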 The note with it: primary human endothelial cells (HUVEC). In a few lines:
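Human umbilical vein endothelial cells were dosed with chemical and, after 24 h, fixed with 10% TCA, stained with 0.1% sulforhodamine B, and read at 560 nm to give total protein as a cytotoxicity measure. Bidirectional fitting relative to DMSO control.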

Assay [7] is described as follows: BSK_BE3C_SRB: Viability Assessment in the BioMAP Diversity Plus: BE3C Assay (AID 2283028).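 On AC50: fitted both ways so AC50 may mark signal gain or loss versus DMSO.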 As to conditions: primary human bronchial epithelial cells. In a few lines:
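Human primary bronchial epithelial cells were exposed to test chemicals for 24 h. Total protein in parallel cultures was then measured by staining with 0.1% sulforhodamine B after 10% TCA fixation, with absorbance read at 560 nm. Activity was fitted bidirectionally against DMSO.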

Read-out in assay [8]: Thrombomodulin, THBD (gene 7056)
Nature of the assay: BSK_3C_Thrombomodulin: BioMAP Diversity Plus: 3C Assay for Thrombomodulin Biomarker Activity (AID 2283029). The note with it: primary human endothelial cells (HUVEC); actives raise or lower the signal. In a few lines: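 Primary human umbilical vein endothelial cells (3C system) were exposed to chemical for 24 h, then thrombomodulin levels were measured by ELISA. Activity was fitted bidirectionally against the DMSO negative control as baseline.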

Read-out in assay [9]: Urokinase-type plasminogen activator receptor (uPAR), PLAUR (gene 5329)
In words: BSK_4H_uPAR: BioMAP Diversity Plus: 4H Assay for Urokinase-type plasminogen activator receptor (uPAR) Biomarker Activity (AID 2283030). As to conditions: primary human endothelial cells (HUVEC); actives raise or lower the signal. In a few lines:
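Primary human umbilical vein endothelial cells were exposed to chemical for 24 h before cell-surface uPAR was quantified by ELISA. Activity was fitted bidirectionally against the DMSO negative control baseline.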

Read-out in assay [10]: Vascular endothelial growth factor receptor 2 (Homo sapiens) (UniProt P35968)
Nature of the assay: BSK_4H_VEGFRII: BioMAP Diversity Plus: 4H Assay for Vascular endothelial growth factor receptor 2 (VEGFR2) Biomarker Activity (AID 2283031).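 On AC50: cell-surface VEGFR2 protein level quantified by ELISA.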 As to conditions: primary human endothelial cells (HUVEC); actives raise or lower the signal. In a few lines:
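Primary human umbilical vein endothelial cells in the BioMAP 4H system were dosed with test chemical, and 24 h later VEGFRII was measured by ELISA. Activity was fitted bidirectionally against DMSO as negative control and baseline.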

Read-out in assay [11]: Human Leukocyte Antigen - DR isotype (HLADR), HLA-DRA (gene 3122)
Nature of the assay: BSK_BE3C_HLADR: BioMAP Diversity Plus: BE3C Assay for Human Leukocyte Antigen - DR isotype (HLADR) Biomarker Activity (AID 2283032). As to conditions: primary human bronchial epithelial cells; actives raise or lower the signal. The method, boiled down: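 Human primary bronchial epithelial cells in the BE3C system were exposed to chemicals for 24 h, after which HLA-DR levels were quantified by ELISA. Activity was fitted bidirectionally, gain or loss of signal, against DMSO as negative control and baseline.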

Read-out in assay [12]: Vascular cell adhesion molecule 1 (VCAM1), VCAM1 (gene 7412)
Nature of the assay: BSK_4H_VCAM1: BioMAP Diversity Plus: 4H Assay for Vascular cell adhesion molecule 1 (VCAM1) Biomarker Activity (AID 2283033).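 On outcome: cell-surface VCAM-1 protein measured by ELISA.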 The note with it: primary human endothelial cells (HUVEC); actives raise or lower the signal. In a few lines: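 Primary human umbilical vein endothelial cells were exposed to chemicals for 24 h, after which VCAM-1 was quantified by ELISA. Responses were fitted bidirectionally against DMSO as negative control and activity baseline.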

Read-out in assay [13]: Interferon-gamma inducible Protein 10 (IP10), CXCL10 (gene 3627)
In words: BSK_BE3C_IP10: BioMAP Diversity Plus: BE3C Assay for Interferon-gamma inducible Protein 10 (IP10) Biomarker Activity (AID 2283034). The note with it: primary human bronchial epithelial cells; actives raise or lower the signal. In a few lines:
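Human primary bronchial epithelial cells were exposed to chemicals for 24 hours, after which IP-10 levels were measured by ELISA. Data were fitted bidirectionally against DMSO, which served as the negative control and activity baseline.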

Read-out in assay [14]: Plasminogen activator inhibitor-1 (PAI1), SERPINE1 (gene 5054)
Nature of the assay: BSK_BE3C_PAI1: BioMAP Diversity Plus: BE3C Assay for Plasminogen activator inhibitor-1 (PAI1) Biomarker Activity (AID 2283037). The note with it: primary human bronchial epithelial cells; actives raise or lower the signal. The method, boiled down: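 Human primary bronchial epithelial cells were exposed to chemical for 24 h, then PAI-1 was quantified by ELISA. Activity was fitted bidirectionally relative to the DMSO negative control baseline.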

Read-out in assay [15]: urokinase plasminogen activator (uPA), PLAU (gene 5328)
In words: BSK_BE3C_uPA: BioMAP Diversity Plus: BE3C Assay for urokinase plasminogen activator (uPA) Biomarker Activity (AID 2283038).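 On outcome: uPA protein level quantified by ELISA in cell cultures; uPA read one day after compound addition.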 The note with it: primary human bronchial epithelial cells; actives raise or lower the signal. The method, boiled down:
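Human primary bronchial epithelial cells were exposed to chemical for 24 h, then uPA levels were measured by ELISA. Responses were fitted bidirectionally against DMSO as negative control and baseline. Parallel SRB staining of total protein gauged overt cytotoxicity.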

Read-out in assay [16]: Urokinase-type plasminogen activator receptor (uPAR), PLAUR (gene 5329)
In words: BSK_BE3C_uPAR: BioMAP Diversity Plus: BE3C Assay for Urokinase-type plasminogen activator receptor (uPAR) Biomarker Activity (AID 2283039).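 On outcome: cells exposed to compound for one day before measurement.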 As to conditions: primary human bronchial epithelial cells; actives raise or lower the signal. The method, boiled down:
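Primary human bronchial epithelial cells were dosed with chemical and harvested 24 h later; uPAR was quantified by ELISA. Activity was fitted bidirectionally against DMSO as negative control and baseline.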

Read-out in assay [17]: Interleukin-6 (IL6), IL6 (gene 3569)
In words: BSK_CASM3C_IL6: BioMAP Diversity Plus: CASM3C Assay for Interleukin-6 (IL6) Biomarker Activity for (AID 2283040). The note with it: primary human coronary artery smooth muscle cells; actives raise or lower the signal.

Read-out in assay [18]: Tissue plasminogen activator (tPA), PLAT (gene 5327)
In words: BSK_BE3C_tPA: BioMAP Diversity Plus: BE3C Assay for Tissue plasminogen activator (tPA) Biomarker Activity (AID 2283041).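 On outcome: tPA level quantified by ELISA one day after compound addition.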 As to conditions: primary human bronchial epithelial cells; actives raise or lower the signal. In a few lines:
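Human primary bronchial epithelial cells were dosed with chemical and tPA biomarker levels measured by ELISA 24 hours later. Activity was fitted bidirectionally against DMSO as negative control and baseline.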

Read-out in assay [19]: Monokine induced gamma interferon (MIG), CXCL9 (gene 4283)
In words: BSK_BE3C_MIG: BioMAP Diversity Plus: BE3C Assay for Monokine induced gamma interferon (MIG) Biomarker Activity (AID 2283035). The note with it: primary human bronchial epithelial cells; actives raise or lower the signal. In a few lines: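 ELISA read-out of MIG in human lung bronchial epithelial primary cultures, 24 h post-dosing. Bidirectional curve fit vs DMSO baseline.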

The target of assay [20] is human Vitamin D Receptor (VDR), VDR (gene 7421) (UniProt P11473). Nature of the assay: ATG_VDR_TRANS: Attagene TRANS-FACTORIAL HepG2 Assay for human Vitamin D Receptor (VDR) (AID 2283022; active means hit-call score of the fitted dose curve at least 0.9, where 1 is the maximum). The method, boiled down: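 HepG2 cells were transiently transfected with multiple GAL4-UAS reporter units, so signal reflects exogenous chimeric receptor-Gal4 activity. After 24 h compound exposure, reporter mRNA was measured by RT-PCR, fluorescent labelling and capillary electrophoresis, fitted for gain of signal versus DMSO.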
human Vitamin D Receptor (VDR), VDR (gene 7421), sequence (P11473 whole entry, looked up, the tested form may be a part): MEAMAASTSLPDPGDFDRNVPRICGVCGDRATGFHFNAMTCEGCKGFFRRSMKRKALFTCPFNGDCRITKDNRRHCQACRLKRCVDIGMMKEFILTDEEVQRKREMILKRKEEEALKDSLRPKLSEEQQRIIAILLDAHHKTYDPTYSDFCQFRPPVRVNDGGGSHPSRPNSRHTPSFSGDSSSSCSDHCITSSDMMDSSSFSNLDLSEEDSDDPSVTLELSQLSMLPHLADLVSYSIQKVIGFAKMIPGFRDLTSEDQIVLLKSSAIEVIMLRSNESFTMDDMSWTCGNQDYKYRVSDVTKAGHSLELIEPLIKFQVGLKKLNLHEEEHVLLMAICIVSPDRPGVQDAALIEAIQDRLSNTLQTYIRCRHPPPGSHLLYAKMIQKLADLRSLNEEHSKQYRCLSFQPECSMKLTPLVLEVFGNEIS

For the compound `NC(=O)c1c(Cl)cccc1Cl`, the result in [1], in [2], in [3], in assay [4], in [5] and in assay [6] was inactive. The result in assay [7], in assay [8], in assay [9], in [10], in assay [11] and in [12] was inactive. The outcome in assay [13], in [14], in assay [15], in assay [16], in assay [17] and in [18] was inactive.

Turning to `CCOC(=O)CCCCCCCCC(=O)OCC`, the result in assay [1], in assay [2], in assay [3], in assay [4], in [5] and in assay [6] was inactive. Besides, the result in [7], in assay [8], in assay [9], in assay [10], in assay [11] and in [12] was inactive. Further, the outcome in [13], in assay [19], in assay [14], in assay [15], in assay [16] and in [17] was inactive. Besides, the result in [18] was inactive.

Consider `O=C(O)C(F)(F)OC(F)(F)C(F)(F)OC(F)(F)C(F)(F)C(F)(F)C(F)(F)F`, for which the outcome in assay [1], in assay [2], in assay [5], in assay [6], in assay [7] and in assay [8] was inactive. Further, the result in assay [9], in [10], in assay [12], in [14], in [15] and in assay [16] was inactive. Further, the result in assay [17] and in [18] was inactive. Moreover, the AC50 (as a rule, the concentration giving half of the maximal activity seen) is 46 µM (active) in assay [2]; 19.9 µM (active) and 21.3 µM (active) in [3]; 21.2 µM (active) and 13.3 µM (active) in assay [11]; 46.8 µM (active) and 41.4 µM (active) in assay [13]; 12.4 µM (active) in assay [18].

As for `CC/C(=C(\c1ccccc1)c1ccc(OCCN(C)C)cc1)c1ccccc1`, the AC50 was 10.4 µM (active) and 9.73 µM (active) in [1]; 5.32 µM (active) and 6.55 µM (active) in assay [2]; 10.1 µM (active) and 12.3 µM (active) in [3]; 4.76 µM (active) and 5.36 µM (active) in assay [4]; 7.7 µM (active) and 8.24 µM (active) in [5]; 6.19 µM (active) and 8.06 µM (active) in assay [6]. The AC50 was 4.81 µM (active) and 5.24 µM (active) in [7]; 12.6 µM (active) in assay [8]; 5.66 µM (active) and 7.14 µM (active) in assay [9]; 4.71 µM (active) in assay [10]; 9.68 µM (active) and 9.06 µM (active) in [11]; 8.4 µM (active) and 8.08 µM (active) in assay [12]. The AC50 in assay [13] is 10.3 µM (active) and 9.01 µM (active); in assay [19] it was 12.1 µM (active) and 11.1 µM (active); in assay [14], 11.5 µM (active) and 11.7 µM (active); in [15], 9.63 µM (active) and 7.45 µM (active); in assay [16], 8.83 µM (active) and 6.66 µM (active); in [17], 27.3 µM (active) and 32.2 µM (active). Further, the AC50 in assay [18] is 7.72 µM (active) and 14 µM (active). Besides, the result in [8] and in assay [10] was inactive.

As to `CCCCN(CCO)CCO`, the outcome in assay [1], in [20], in assay [2], in [3], in assay [5] and in [6] was inactive. Further, the result in assay [7], in assay [8], in assay [9], in [10], in [11] and in assay [12] was inactive. The outcome in [13], in assay [14], in assay [15], in [16], in assay [17] and in assay [18] was inactive.
